# Source: PubChem BioAssay (National Center for Advancing Translational Sciences (NCATS))
# Shown are actives, neighbours in structure and some others; about 10% of the full set was active somewhere.
# BAZ2B inh = qHTS Assay for Inhibitors of BAZ2B; AlphaScreen BAZ2B-H3K14Ac peptide displacement; 4.4% of 360,000 active; AID 504333, 2011; Potency, µM (titrated, usually from 114 µM), without a hit: top-dose activity change, negative = inhibition, hits mostly inhibitors; Bromodomain adjacent to zinc finger domain protein 2B (Homo sapiens), Q9UIF8; also: potency is read from the fitted curve at half-maximal effect; % is scaled to controls: 0 for no effect and ±100 for the full control effect; nearly all actives have a fitted effect of over 60% in size
#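 Inhibition is scored as reduced AlphaScreen emission. The BAZ2B/b-H3(5-23)K14Ac complex (50 nM each) in PBS pH 7.4, 0.01% Tween-20 meets compound (up to 110 uM) for 30 min at RT before bead addition.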
# HP1b binding inh = HTS for Inhibitors of HP1-beta Chromodomain Interactions with Methylated Histone Tails; Potency, µM (titrated, usually from 114 µM), without a hit: top-dose activity change, negative = inhibition, hits mostly inhibitors; AlphaScreen HP1-beta / biotin-H3K9me3 peptide binding; 0.56% of 390,000 active; also: potency is read from the fitted curve at half-maximal effect; nearly all actives have a fitted effect of over 70% in size
# Target sequence (P83916 whole entry, looked up): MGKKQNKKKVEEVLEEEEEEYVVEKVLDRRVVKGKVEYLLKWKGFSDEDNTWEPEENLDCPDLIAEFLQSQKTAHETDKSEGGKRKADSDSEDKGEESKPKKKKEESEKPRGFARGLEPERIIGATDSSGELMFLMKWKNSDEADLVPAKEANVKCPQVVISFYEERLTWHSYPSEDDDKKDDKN
#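 HP1-beta protein (50 nM final) preincubated 30 min at room temperature with biotinylated H3(1-18)K9me3 peptide (50 nM) in PBS pH 7.4, 0.01% Tween-20, then compound added for 30 min. AlphaScreen streptavidin donor/nickel chelate acceptor beads (10 ug/mL final), 30 min dark, luminescence read.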
# JMJD2A Tudor inh = qHTS Assay for Inhibitors of JMJD2A-Tudor Domain | AlphaScreen JMJD2A-Tudor / H3K4me3 peptide binding | Lysine-specific demethylase 4A (Homo sapiens), O75164 | Potency, µM (doses to about 114 µM), for the others: top-dose activity change, negative = inhibition, most hits filed as inhibitors | 4.4% of 390,000 active; also: potency is read from the fitted curve at half-maximal effect; % is scaled to controls: 0 for no effect and ±100 for the full control effect; nearly all actives have a fitted effect of over 50% in size
# CtBP-E1A blk = qHTS Assay for Inhibitors of the CtBP/E1A Interaction | activity change, % (no concentration beside the values) | CtBP / adenovirus E1A interaction (AlphaScreen) | 0.49% of 340,000 active | AlphaScreen GST-E1A/His-CtBP binding, 1536-well; hits give low values; in the data active = activity change below about -65%; inconclusive = mostly about -30% to -63%; also: % is scaled to controls: 0 for no effect and ±100 for the full control effect
#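 Protein mix (5X: 125 nM each GST-E1A, His-CtBP) was incubated with pinned compound 2 h at 37 deg C in dark, in 50 mM Tris pH 8.0 buffer with 300 mM NaCl. Glutathione donor and nickel acceptor beads followed; AlphaScreen signal read after 1 h.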
# Six1-Eya2 inh = qHTS Assay for Inhibitors of the Six1/Eya2 Interaction; Homeobox protein SIX1 (Homo sapiens) + Protein phosphatase EYA2 (Homo sapiens), …; AlphaScreen GST-Six1/His-Eya2 binding, biochemical; hits give low values; activity change, % (concentration not given with the values); 0.56% of 360,000 active; in the data active = activity change below about -65%; inconclusive = mostly about -30% to -63%; also: % is scaled to controls: 0 for no effect and ±100 for the full control effect
#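 Compounds are tested against tagged Six1 and Eya2 proteins bridged by glutathione donor and nickel acceptor beads; after a one-hour incubation at 37 °C without light, AlphaScreen emission is recorded.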
# G9a block = qHTS Assay for Inhibitors of Histone Lysine Methyltransferase G9a; 8.8% of 350,000 active; G9a H3K9 monomethylation, AlphaScreen, 2 h; Histone-lysine N-methyltransferase EHMT2 (Homo sapiens), Q96KQ7; Potency, µM (doses to about 102 µM), without a hit: at the highest dose activity, negative = inhibition, hits mostly inhibitors; also: potency is read from the fitted curve at half-maximal effect; % is scaled to controls: 0 for no effect and ±100 for the full control effect; nearly all actives have a fitted effect of over 75% in size
# Target sequence (Q96KQ7 913-1193 limits assumed): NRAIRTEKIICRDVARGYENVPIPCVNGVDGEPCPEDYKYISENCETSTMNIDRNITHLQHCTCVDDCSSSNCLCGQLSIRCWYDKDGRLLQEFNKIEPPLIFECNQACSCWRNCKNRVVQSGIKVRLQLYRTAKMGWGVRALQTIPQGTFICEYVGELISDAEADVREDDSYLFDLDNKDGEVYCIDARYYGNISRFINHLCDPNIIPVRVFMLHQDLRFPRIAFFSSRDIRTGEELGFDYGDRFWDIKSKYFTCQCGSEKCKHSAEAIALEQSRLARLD
#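 AlphaScreen detection with an anti-monomethyl H3K9 antibody quantified product after a 2 h room-temperature reaction containing 500 nM biotinylated H3K9 peptide, 20 µM SAM and 20 nM enzyme, which had been preincubated 15 min with compound.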
# The depositor's hits bear a star; ? = inconclusive; . = not tested or not shown; [ ] = remark or other dose. Unless noted, calls follow the shape of the dose curve; as a rule, active = well fitted inhibition curve with a large enough effect; inconclusive = small, poorly fitted or top-dose-only effect; inactive = no such curve, though single readings can be large or run the other way.
SMILES,BAZ2B inh,HP1b binding inh,JMJD2A Tudor inh,CtBP-E1A blk,Six1-Eya2 inh,G9a block
COc1ccc(C2C(=O)N(C3CCCCC3)CC(=O)N2CCC2=CCCCC2)cc1 (stereo unspecified),4.4%,5.7%,-11.3%,.,.,?
NC(=O)COC(=O)c1cccc(S(=O)(=O)N2CCN(c3ccccc3)CC2)c1,15.9%,20.3%,0.0%,.,0.5,-30.5%
CC(C)(C)c1ccc(S(=O)(=O)NCc2nc3cccnc3n2Cc2ccccc2Cl)cc1,-7.9%,11.5%[57 µM],-19.4%,.,.,11.8%[59 µM]
O=C(Nc1cccc(Cl)c1)c1cccc(Oc2ccc([N+](=O)[O-])cc2Cl)c1,-33.3%,11.5%,-28.8%,.,-6.8,20.7%[59 µM]
O=C(CSC1=NS(=O)(=O)c2cc(F)ccc2N1)NCCc1ccccc1,3.4%,22.5%,-4.1%,3.6,5.0,-0.7%
CCCn1nnnc1NC(=O)c1cc(Br)ccc1OC,?,19.6%,-11.7%,-0.2,2.3,25.1µM*
CCn1cc(CCCC(=O)NCc2cccc(OC)c2)c2ccccc21,?,1.9%,?,0.0,-13.7,-11.6%
CN(C)S(=O)(=O)c1cccc(NC(=O)CCNC(=O)c2ccccc2Cl)c1,8.7%,17.0%,-17.5%,19.6,5.3,0.3%[59 µM]
Cc1nn(C)cc1-c1n[nH]c(=S)n1-c1ccc(Cl)cc1,-9.5%,-13.8%,3.16µM*,10.4,5.9,5.62µM*
COc1ccc(CN2CCN(Cc3ccc(C(F)(F)F)cc3)CC2)cc1,25.1µM*,?,7.94µM*,-14.5,-8.5,7.08µM*
COc1ccccc1Nc1nnc(SCC(=O)N2CC(=O)Nc3ccccc32)s1,-2.2%,18.7%,-17.5%,13.5,-2.1,50.1µM*
Cc1cc(C)cc(-n2ccnc2SCC(=O)c2c(N)n(C3CC3)c(=O)[nH]c2=O)c1,5.1%,23.2%,-13.5%,-23.7,-18.4,2.51µM*
Cc1sc2nc(CSC(C)C(=O)Nc3cc(S(C)(=O)=O)ccc3Cl)[nH]c(=O)c2c1C (stereo unspecified),-22.2%,10.0%,-9.2%,0.0,6.0,50.1µM*
Cc1ccc2nc(NC(=O)C3CCN(S(=O)(=O)c4cc([N+](=O)[O-])ccc4Cl)CC3)sc2c1,35.5µM*,?,39.8µM*,?,-17.5,?
OC(c1cccc(Cl)c1)c1nc(-c2cnc3ccccc3c2)cs1 (stereo unspecified),.,.,.,-0.7,-8.6,.
Cc1ccccc1C(=O)NCc1ccc2c(c1)CCN2C(=O)c1ccc(F)cc1,-7.8%,14.4%,-15.0%,.,.,6.0%[59 µM]
CC(=O)c1ccc(-n2nnnc2SCC(=O)NC2CCCCC2)cc1,-2.6%,-12.8%,-7.6%,2.6,1.5,35.5µM*
CCOC(=O)c1c(NC(=O)CCCC(=O)O)sc2c1CCC2,-22.3%,-16.4%,-15.5%,-0.1,-1.5,19.8%[12.7 µM]
COc1cc(/C=C2\SC(=Nc3ccc(O)cc3)NC2=O)cc(OC)c1O,-13.1%,7.3%,-7.6%,-65.4*,?,-41.6%
COc1cc(-c2nc3c4ccccc4nc(=S)n3[nH]2)cc(OC)c1OC,-3.4%,19.9%,-19.2%,1.6,6.8,.
CC(O)CC(C(=O)NNc1ccccc1)C(=O)NNc1ccccc1 (stereo unspecified),-14.6%,50.7%,-16.7%,-12.2,-2.6,3.16µM*
COC(=O)[C@@]1(Cc2ccc(F)cc2)[C@H]2c3cc(C(=O)N(C)C)n(Cc4ccc(OC)c(OC)c4)c3C[C@H]2CN1C(=O)c1ccccc1,?,-14.4%,?,-5.6,-13.3,50.1µM*
CCOC(Cn1c(SCc2cc(C(C)=O)ccc2OC)nc2ccccc2c1=O)OCC,2.0%,28.6%,0.7%,-7.2,6.4,18.8%
CN1CCc2c1nc1ccccc1c2N=C1CCCN1Cc1ccccc1,-7.8%,2.8%,44.7µM*,.,4.2,-2.8%[59 µM]
